Test systems include T-47D breast; BT-549 breast; MDA-MB-435 melanoma; SW-620 colon; MCF7 breast; HCT-116 colon; HCC-2998 colon; KM12 colon.
Common to all, as to assay: NCI-60 one-dose screen, 48 h (100 = growth as untreated, 0 = no growth, -100 = all killed)
Details in all cases: 10 µM unless noted

About 83,000 compounds went through this panel and 20% of them were active in at least one assay; those are over-represented in the sample as a whole.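 Method: cells in 96-well plates; compound added at one concentration; 48 h incubation; percent growth measured; values under 10 scored active.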 Values without a mark were called inactive. Active and inactive are the calls of the source.

With `N#C/C(=C/C=C/c1cccc(Cl)c1)S(=O)c1ccccc1` (stereo not drawn), the growth with T-47D breast was -47.2% (active); in the test with BT-549 breast, -69.3% (active); with MDA-MB-435 melanoma it was -35.4% (active); in the test with SW-620 colon it was -58.9% (active); with MCF7 breast, -52.5% (active); in the test on HCT-116 colon, -86.3% (active). Besides, the growth in the test on HCC-2998 colon was -88.7% (active); in the test on KM12 colon, -47.7% (active).

As to `CNS(=O)(=O)c1n[nH]nc1-c1cc(C(C)(C)C)c(O)c(C(C)(C)C)c1`, the growth is 78.9% in the test with T-47D breast; 101% in the test with BT-549 breast; 106% in the test with MDA-MB-435 melanoma; 109% with SW-620 colon; 93.8% in the test on MCF7 breast; 94.6% with HCT-116 colon. The growth in the test with HCC-2998 colon and in the test on KM12 colon was 105% throughout.

For the molecule `NC1=NCc2nc3ccccc3c(=O)n2C1`, the growth in the test on T-47D breast was 113%; in the test with BT-549 breast it was 113%; in the test with MDA-MB-435 melanoma, 100%; with SW-620 colon it was 103%; in the test on MCF7 breast, 105%; with HCT-116 colon, 101%. Besides, the growth in the test on HCC-2998 colon is 88.8%; in the test with KM12 colon, 100%.

On to `Cc1ccc2c(c1)Sc1c(ccc3ccccc13)N2`, for which the growth in the test with T-47D breast is 47.2%; with BT-549 breast, 81.2%; with MDA-MB-435 melanoma it was 81.6%; with SW-620 colon, 73.7%; in the test on MCF7 breast it was 56.5%; with HCT-116 colon, 29.1%. Besides, the growth was 67.6% in the test with HCC-2998 colon and 55.1% in the test on KM12 colon.

In the case of `Cc1cc(N2CCCC2)nc(NCc2cc(Nc3ccnc4cc(Cl)ccc34)ccc2F)n1`, the growth with T-47D breast was -54.7% (active); with BT-549 breast, 55.2%; in the test on MDA-MB-435 melanoma it was -96.1% (active); with SW-620 colon it was -71.1% (active); in the test with MCF7 breast it was -56.1% (active); with HCT-116 colon, -76.3% (active). Besides, the growth was -74.9% (active) with HCC-2998 colon and -58.8% (active) with KM12 colon.

Take `CCN1CCN(c2cc(C)nc(NCc3cc(Nc4ccnc5cc(Cl)ccc45)ccc3F)n2)CC1`: the growth is -17.7% (active) in the test with T-47D breast; 98.6% in the test with BT-549 breast; 50.7% in the test on MDA-MB-435 melanoma; 40.8% in the test on SW-620 colon; 6.99% (active) in the test with MCF7 breast; 11.8% with HCT-116 colon. The figures for the growth with HCC-2998 colon and in the test with KM12 colon were 28% and 82.7%, respectively.

With `CCc1ccccc1-n1c(N)c(C#N)c(-c2ccc(N(C)C)cc2)c(C#N)c1=O`, the growth in the test with T-47D breast is 80%; in the test with BT-549 breast, 85.5%; in the test on MDA-MB-435 melanoma, 100%; with SW-620 colon it was 93%; in the test with MCF7 breast, 94.9%; with HCT-116 colon, 94.1%. Besides, the values for the growth in the test with HCC-2998 colon and in the test with KM12 colon were 104% and 97.6%, respectively.

Take `O=Cc1ccc(O)c2ncccc12`: the growth in the test on T-47D breast is 22.8%; with BT-549 breast it was -1.72% (active); in the test with MDA-MB-435 melanoma it was 60.3%; with SW-620 colon, 21.5%; in the test with MCF7 breast, 7.29% (active); in the test with HCT-116 colon, -7.5% (active). In addition, the growth in the test with HCC-2998 colon is 86.6%; with KM12 colon it was 69.6%.

On to `CC(CN1CCCCC1)C(=O)c1ccccc1` (stereo not drawn), for which the growth in the test with T-47D breast was 99.2%; in the test with BT-549 breast it was 116%; in the test with MDA-MB-435 melanoma it was 104%; in the test with SW-620 colon, 104%; in the test with MCF7 breast it was 91%; in the test on HCT-116 colon, 112%. Further, the figures for the growth with HCC-2998 colon and with KM12 colon were 119% and 105%, respectively.

In the case of `Cc1nc2ccccc2c(/C=C/c2ccc(Cl)cc2)c1C(=O)/C=C/c1ccc(F)cc1`, the growth with T-47D breast is 17.7%; in the test on BT-549 breast, 13.9%; in the test on MDA-MB-435 melanoma, -21.3% (active); in the test with SW-620 colon it was -19.6% (active); in the test on MCF7 breast it was 17.6%; in the test with HCT-116 colon it was -70.5% (active). In addition, the results for the growth with HCC-2998 colon and in the test with KM12 colon were -67.3% (active) and 21.2%, respectively.

With `COc1ccc2[nH]c(O)c(C(=Nc3ccc(N(C)C(=O)CN4CCN(C)CC4)cc3)c3ccccc3)c2c1`, the growth in the test on T-47D breast is 53.4%; in the test on BT-549 breast it was 35.8%; in the test with MDA-MB-435 melanoma, 42.3%; in the test on SW-620 colon, 16.8%; with MCF7 breast, 29%; with HCT-116 colon, 11.1%. Moreover, the growth was 34.3% in the test with HCC-2998 colon and 18.2% in the test on KM12 colon.

For the molecule `O=C1CCc2c(sc3[nH]c(=S)n(-c4ccc(OC(F)(F)F)cc4)c(=O)c23)C1`, the growth was 20.3% in the test on T-47D breast; 38% in the test on BT-549 breast; 55% with MDA-MB-435 melanoma; 19.9% in the test with SW-620 colon; 44.5% in the test on MCF7 breast; 30.1% in the test on HCT-116 colon. In addition, the growth was 28.5% in the test with HCC-2998 colon and 10.8% with KM12 colon.

Take `Cc1ccc(/C=C/c2c(C(=O)/C=C/c3ccc(C(F)(F)F)cc3)c(C)nc3ccccc23)cc1`: the growth with T-47D breast was -13.1% (active); in the test on BT-549 breast, -30.6% (active); in the test on MDA-MB-435 melanoma, -87.9% (active); in the test on SW-620 colon, -43.2% (active); in the test with MCF7 breast, -14.4% (active); with HCT-116 colon, -56.8% (active). Also, the growth in the test on HCC-2998 colon was -74.3% (active); with KM12 colon, -70% (active).

Take `COc1cccc2c1C(=O)c1c(O)c3c(c(O)c1C2=O)CC(O)(/C(C)=N/NC(=O)CCCCC(=O)N/N=C(\C)C1(O)Cc2c(O)c4c(c(O)c2C(OC2CC(N)C(O)C(C)O2)C1)C(=O)c1c(OC)cccc1C4=O)CC3OC1CC(N)C(O)C(C)O1` (stereo not drawn): the growth was -16.2% [5 µM] (active) with T-47D breast; -21.6% [5 µM] (active) in the test on BT-549 breast; -87.6% [5 µM] (active) with MDA-MB-435 melanoma; -32.3% [5 µM] (active) in the test with SW-620 colon; 2.23% [5 µM] (active) in the test on MCF7 breast; -3.01% [5 µM] (active) in the test with HCT-116 colon. Further, the values for the growth in the test with HCC-2998 colon and in the test with KM12 colon were -53.9% [5 µM] (active) and -21.6% [5 µM] (active), respectively.

Turning to `COC1=C(OC)C(=O)C(OC)=C(OC)C1=O`, the growth with T-47D breast is 94.2%; in the test with BT-549 breast, 101%; with MDA-MB-435 melanoma it was 103%; with SW-620 colon, 101%; in the test on MCF7 breast it was 99.5%; in the test on HCT-116 colon, 98.6%. Further, the growth in the test with HCC-2998 colon was 89.3%; in the test on KM12 colon, 100%.

As to `O=C(Nc1ccc(-n2cc(-c3ccncc3)c(-c3ccc(Cl)c(O)c3)n2)cc1)N1CCOCC1`, the growth with T-47D breast is 83.9%; with BT-549 breast it was 100%; in the test with MDA-MB-435 melanoma, 104%; in the test on SW-620 colon, 113%; in the test on MCF7 breast it was 101%; in the test on HCT-116 colon, 94.8%. Moreover, the growth is 109% in the test on HCC-2998 colon and 100% in the test on KM12 colon.

The values are drawn from PubChem BioAssay (NCI).
